# This is part of a sample that, as a whole, favours compounds with a hit. Of some 83,000 tested, about 20% had one in any assay.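 Activity criterion: percent growth below 10, measured after cells in 96-well plates were exposed to a single compound concentration for 48 hours.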 Values without a mark were called inactive. Calls of active or inactive are those of the source.
# System: SNB-75 CNS
# Assay: NCI-60 one-dose screen, 48 h (100 = growth as untreated, 0 = no growth, -100 = all killed)
# Settings: 10 µM unless noted
# Protocol: Growth inhibition of the SNB-75 human tumor cell line is measured as a screen for anti-cancer activity. Cells are grown in 96 well plates and exposed to the test compound for 48 hours. Compounds are tested at a single concentration, which is 10^-5 M for most compounds. The reported endpoint is percent growth (GI% or GIPRCNT), where numbers from 0 - 100% represent growth inhibition, and numbers from -100% - 0 represent cell death. For example, a value of 40 represents 60% growth inhibition. A value of 0 means no net growth occurred over the course of the experiment. A value of -40 indicates 40% of cells at the beginning of the experiment died by the end of the experiment. A value of -100 means all cells are dead at the end of the experiment.
# NCI-60 Human Tumor Cell Lines Screen was performed using the standard one-dose NCI protocol, which is described in more detail at https://dtp.cancer.gov/discovery_development/nci-60/default.htm.
# Compounds with GIPRCNT values below 10 were considered active. Activity score was based on GIPRCNT using the following formula: […]
# Score is 0 for GIPRCNT values of 100 or above, 50 for GIPRCNT values of 0, and 100 for GIPRCNT values of -100.
row,Structure (SMILES),growth
1,COc1cc(-c2nc3occn3c2-c2ccnc(NCCCNS(=O)(=O)c3ccccc3)n2)ccc1F,102%
2,CN1CCN(Cc2cc(NC(=O)c3cccc(C#Cc4cccc5[nH]nc(N)c45)c3)cc(C(F)(F)F)c2)CC1,22.9%
3,COc1ccc(-c2cn(-c3ccc(Cl)cc3)c(SCC(=O)c3ccc([N+](=O)[O-])cc3)n2)cc1,39%
4,CCc1ccc(CCC(=O)Nc2ncc(Cc3ccc(Cl)cc3)s2)o1,-7.87% (active)
5,CN(Cc1cnc2nc(N)nc(N)c2n1)c1c(Cl)cc(C(=O)NC(CCC(=O)O)C(=O)O)cc1Cl (stereo not given),63.9%
6,Cn1cc(-c2csc(-c3cn(C)c4ccc(Br)cc34)n2)c2cnccc21,-93.6% (active)
7,Cc1ccc(-c2nc(C(Cl)Cl)nc3cc(C)nn23)cc1,-11.5% (active)
8,CN1CCN(CCCOC(=O)c2c3c(n4ccccc24)C(=O)c2ncccc2C3=O)CC1,-88.7% (active)
9,NC(=S)N/N=C/c1cn(-c2ccccc2)nc1-c1cc2ccccc2oc1=O,8.48% (active)
10,CC[C@H](CC[C@@H](C)[C@H]1CC[C@H]2[C@@H]3CC[C@@H]4CC(=O)/C(=C\c5ccncc5)C[C@]4(C)[C@H]3CC[C@]12C)C(C)C,99.4%
11,O=C(Nc1cccc(NC(=O)C2CCCCC2)c1)c1ccccn1,87%
12,COc1cc(C2C3=C(COC3=O)N(CCO)c3cc4c(cc32)OCCO4)cc(OC)c1OC (stereo not given),-5.04% (active)
13,CN(C)c1ccc(-c2cc(-c3ccc(Nc4nc(Nc5ccc(Cl)cc5)nc(Nc5ccc(Cl)cc5)n4)cc3)nc(N)c2C#N)cc1,83.8%
14,CCN1C(=O)N(CC)C2C1NN=C1SCC(=O)N12 (stereo not given),85.8%
15,Cc1ccc(/C=C/C(=O)c2ccc(NC(=O)CSc3nc4c([nH]3)c(=O)n(C)c(=O)n4C)cc2)c(C)c1,18.9%
16,CC/C(Cc1ccccc1)=C(\c1ccc(OCCN2CCCCCC2)cc1)c1ccc(OC(=O)NCc2ccccc2)cc1,66.4%
17,COC(=O)c1nc(-c2ccccc2)oc1S(=O)(=O)N1CCC(C(N)=O)CC1,93.2%
18,O=C(CN1C(=O)/C(=C/c2ccco2)SC1=S)NCCc1c[nH]c2ccc(F)cc12,78%
19,CCCCSCC(=O)c1ccccc1,82.3%
20,COCCCOc1cc(C[C@@H](C[C@H](N)[C@@H](O)C[C@H](C(=O)NCC(C)(C)C(N)=O)C(C)C)C(C)C)ccc1OC,88.4%

row,Structure (SMILES),growth
1,CC(C)CCC[C@@H](C)C1CCC2C3CCC4=C/C(=N/OCCN(C)C)CC[C@]4(C)C3CC[C@@]21C (stereo not given in full),80.5%
2,Cc1ccc(O)c(NC(=O)c2ccc(CNc3ccnc(C(F)(F)F)c3)cc2)c1,72.5%
3,O=C(CSc1nc2ccc([N+](=O)[O-])cc2[nH]1)Nc1cccc([N+](=O)[O-])c1,49.5%
4,CCCCCSB(SCCCCC)c1ccccc1,78.7%
5,COc1ccc(/C=C/C(=O)c2cc3c(N)c(C(=O)Nc4ccccc4C)sc3nc2C)cc1,-0.543% (active)
6,c1ccc(CCc2ccccc2-c2cc(-c3ccccc3)on2)cc1,80.5%
7,O=C(/C=C/C12c3ccccc3C(c3ccccc31)C1C(=O)NC(=O)C12)c1ccc(F)cc1 (stereo not given),7.89% (active)
8,COc1ccc2nc3ccccc3c(NCc3ccccc3)c2c1,45.5%
9,O=C1c2cc3c(cc2-c2c1c1ccc(Cl)cc1c(=O)n2C[C@H](O)CO)OCO3,-9.59% (active)
10,C=C(CN1CC=CCC1)[C@@H]1CC[C@]2(CO)CC[C@]3(C)[C@H](CC[C@@H]4[C@@]5(C)CC[C@H](O)C(C)(C)[C@@H]5CC[C@]43C)[C@@H]12,108%
11,CCSC1=CC(=O)c2ccccc2C1=O,52.8%
12,c1ccc(CNc2ccc3nc(CCC4CCCCC4)[nH]c3c2)cc1,84.9%
13,Cc1ccc(-c2cc(C(=O)N3N=C(c4ccc(N)cc4)CC3c3ccc(Cl)cc3)c3ccccc3n2)cc1 (stereo not given),-4.36% (active)
14,OC(c1ccccc1)(c1ccccc1)c1ccccc1-c1ccccc1,94.1%
15,C=CCCC(=O)N1C=CC(=O)[C@H](O)[C@@H]1/C=C/c1ccccc1,85% [100 µM]
16,CC(C)c1ccc(C(=O)Nc2sc3cc(O)ccc3c2C#N)cc1,22.6%
17,CCCCc1oc2ccccc2c1C(=O)c1ccc(O)cc1,62.4%
18,COc1ccc(-c2cc(-c3ccc(OC)cc3)nc(NCCCNc3ccnc4cc(Cl)ccc34)n2)cc1,112%
19,CCOc1ccc(/C=N\N=C\c2ccc(OCC)cc2)cc1,112%
20,CCn1cc(C2=C(c3cn(C)c4ncccc34)C(=O)NC2=O)c2cccnc21,-10.8% (active)
